Hits are enriched below; roughly 0.36% of the tested compounds scored in any of these assays.
PTHR1 agonist: PTHR1 (human) receptor agonism | Q03431 | HEK293 GP2 PTHR1 cells, GloSensor cAMP luminescence, 1 h | Potency, µM (series often up to 115 µM), for the others: at the top dose activation, usual class: activators | 410,000 tested, 0.075% active; also: potency is read from the fitted curve at half-maximal effect; nearly all actives have a fitted effect of over 55% in size
Target sequence (Q03431 whole entry, looked up): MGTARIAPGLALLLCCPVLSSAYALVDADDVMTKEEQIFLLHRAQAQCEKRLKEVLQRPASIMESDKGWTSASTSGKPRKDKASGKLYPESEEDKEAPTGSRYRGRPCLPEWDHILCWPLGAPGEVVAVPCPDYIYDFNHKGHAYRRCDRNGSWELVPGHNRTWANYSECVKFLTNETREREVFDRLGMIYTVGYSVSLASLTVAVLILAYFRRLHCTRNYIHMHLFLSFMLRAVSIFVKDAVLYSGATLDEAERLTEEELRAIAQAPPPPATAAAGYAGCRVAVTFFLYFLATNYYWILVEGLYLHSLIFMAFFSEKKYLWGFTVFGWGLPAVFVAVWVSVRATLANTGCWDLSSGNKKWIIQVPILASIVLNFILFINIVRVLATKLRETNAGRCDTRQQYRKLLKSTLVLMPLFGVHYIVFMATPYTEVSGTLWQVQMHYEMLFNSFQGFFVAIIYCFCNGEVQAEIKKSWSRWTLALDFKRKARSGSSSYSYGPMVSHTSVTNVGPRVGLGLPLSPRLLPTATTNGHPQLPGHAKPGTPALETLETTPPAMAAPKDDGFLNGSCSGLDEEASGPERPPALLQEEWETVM
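HEK-293-derived GP2 cells expressing PTHR1 and a GloSensor cAMP reporter, 3,000/well, plated overnight, given luciferin plus IBMX (each 0.5 mM as added) for 1 h at 37 °C, then compound for 1 h at 37 °C. Luminescence was read after 15 min at room temperature.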
MmCpn inh: blocks the Methanococcus maripaludis chaperonin Mm-Cpn | purified Mm-Cpn ATPase, ADP Transcreener TR-FRET | Potency, µM (titrated, usually from 76.9 µM), inactives show top-dose activity, negative = inhibition, actives largely listed as inhibitors | 330,000 tested, 0.031% active | AID 504842; also: potency is read from the fitted curve at half-maximal effect; % is scaled to controls: 0 for no effect and ±100 for the full control effect; nearly all actives have a fitted effect of over 80% in size
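Purified archaeal chaperonin (25 nM final) was preincubated with compound for 10 min at 37°C, then ATP (10 uM final) was added for 30 min at 37°C in Tris pH 7.4/KCl/MgCl2/DTT buffer. ADP was quantified by HTRF Transcreener TR-FRET.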
CCT chaperon mod: modulators of cytosolic chaperonin (CCT/TRiC) activity; purified chaperonin ATPase assay, HTRF ADP detection, 30 min; activity change, % (no concentration beside the values), hits read low; 360,000 tested, 0.3% active; AID 651819; in the data active = activity change below about -30%; also: % is scaled to controls: 0 for no effect and ±100 for the full control effect
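Enzyme 40 or 20 nM (batch-dependent) in Tris pH 7.4/KCl/MgCl2/DTT; cpd 76 uM single point; ATP 10 uM; 30 min 37 °C; Transcreener ADP HTRF detection, 30 min RT; ratio 665/615.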
RGS4 inhibitor: human RGS4 inhibition | P49798 | Transcreener GDP fluorescence polarization, RGS4-accelerated GTP hydrolysis | Potency, µM (highest dose often 114 µM), for the others: at the top dose activity change, negative = inhibition, actives largely listed as inhibitors | 390,000 tested, 0.039% active | AID 504845; also: potency is read from the fitted curve at half-maximal effect; % is scaled to controls: 0 for no effect and ±100 for the full control effect; nearly all actives have a fitted effect of over 75% in size
Target sequence (P49798 whole entry, looked up): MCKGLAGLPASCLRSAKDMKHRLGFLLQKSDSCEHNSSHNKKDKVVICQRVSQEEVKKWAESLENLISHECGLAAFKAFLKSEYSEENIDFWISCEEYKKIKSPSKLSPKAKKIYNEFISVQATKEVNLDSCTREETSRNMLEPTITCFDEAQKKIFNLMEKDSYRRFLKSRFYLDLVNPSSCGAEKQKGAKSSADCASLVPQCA
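MLSMR compounds (23 nl, pin-transferred) preincubated 10 min at room temperature with a 500nM (2x) first reagent, then RGS4 at 900nM (2x) plus Transcreener GDP mix added; fluorescence polarization (620/688 nm) read before and after 90 min at 30 °C.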
ERG Ets-DNA blk: blocks human ERG Ets domain binding to DNA. P11308. fluorescence polarization, His-ERG Ets domain / labelled DNA. Potency, µM (top dose mostly 76.9 µM), for inactives: at the top dose FP activity, negative = inhibition, hits mostly inhibitors. 370,000 tested, 0.028% active. AID 624246; active = well fitted inhibition curve with a large enough effect in the polarisation, with a control signal flat; inconclusive = small, poorly fitted or top-dose-only effect, or effect the other way, or a change in a side signal; inactive = no such curve, though single readings can be large or run the other way; the % refers to the polarisation;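 also: polarization taken with two DNA probes labelled with fluorescein and Texas red; potency is read from the fitted curve at half-maximal effect; % of control where 0% means no effect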
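His-tagged ERG Ets domain (1 uM in the protein solution; 300mM KCl, 50mM Tris-HCl, 1mM EDTA, 1mM DTT, pH 7.5) received compound, then a probe mix of 5 nM fluorescein-DNA and 100nM Texas-615-DNA. Fluorescence polarization was read for both dyes.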
* marks the source's active call; other numbers are inactive results; i = inactive; ? = inconclusive; · = no result shown; [ ] = another dose, or the depositor's remark. Unless noted, calls follow the shape of the dose curve; as a rule, active = well fitted curve in the direction sought with a large enough effect; inconclusive = small, poorly fitted or top-dose-only effect, or another doubt; inactive = no such curve, though single readings can be large; an effect the other way counts as inactive or inconclusive.

SMILES | PTHR1 agonist | MmCpn inh | CCT chaperon mod | RGS4 inhibitor | ERG Ets-DNA blk
COc1ccc(-c2ccnc(-c3ccc(O)cc3)n2)cc1 | -13.2% | ? | -1.7 | 14.1% | -2.0%
COc1ccc(-c2nc3ccccc3o2)cc1NC(=O)C(C)Oc1ccc(Cl)cc1Cl (configuration not stated) | i | · | · | -5.1% | 4.2%
CCCc1cc(=O)oc2cc(C)cc(OCC(=O)NC(Cc3ccc(Cl)cc3)C(=O)O)c12 (configuration not stated) | 11.2% | -0.2% | 0.8 | 22.4% | 4.2%
COc1ccc(CNC(=O)CN2C(=O)c3cccnc3Oc3ccc(C)cc32)cc1 | -14.5% | · | · | 15.1% | 2.6%
COc1ccc(-c2cc(C(F)(F)F)nc(SCC(=O)N3CCCCC3)n2)cc1OC | i | · | · | -16.0% | 5.4%
CC12CCC(C)(c3nc4ccccc4nc31)C2(C)C | -21.6% | 0.7% | -1.9 | -47.5% | 10.0%
CCCn1cc(S(=O)(=O)c2ccccc2)c(=O)c2cc(F)c(N3CCCCCC3)cc21 | i | · | · | -16.9% | 4.9%
O=C(Nc1ccc(S(=O)(=O)N2CCCC2)cc1)c1cccc(OC(F)F)c1 | -15.4% | -4.7% | 0.4 | -6.5% | -4.0%
Cc1ccc(-c2cn3nc(N4CCCC(C(=O)NCc5ccccc5F)C4)sc3n2)cc1 (configuration not stated) | -17.6% | · | · | 6.2% | -7.8%
O=C(Nc1cccnc1)c1cc2c(s1)-c1ccccc1OC2 | -35.7% | -1.0% | -71.2* | -13.2% | 15.1%
COc1ccc(-c2c(C3C4C=CCC(C)C4C(=O)N3Cc3ccccc3)ccc3ccccc23)cc1 (configuration not stated) | · | · | · | -0.5% | ·
Cc1nc2ccc(S(=O)(=O)N(CC(=O)Nc3ccc(Cl)cc3)Cc3ccccc3)cc2s1 | -25.3% | · | · | -1.6% | -1.3%
O=C(O)[C@@H]1CCCN1S(=O)(=O)c1cccc(S(=O)(=O)N2CCC[C@H]2C(=O)O)c1 | 12.8% | 0.5% | 0.0 | -21.3% | 21.7%
COc1ccc(CCNC(=O)C2CCN(S(=O)(=O)c3cccc4nsnc34)CC2)cc1OC | -7.7%[57.5 µM] | -6.1% | -0.4 | 9.6% | -5.1%
CN(C)c1cccc(C(=O)NCc2ccc3c(c2)OCO3)c1 | -51.0% | -5.4% | -39.5* | 6.5% | -5.4%
Cc1noc(-c2ccc(N3CCCCC3)c([N+](=O)[O-])c2)n1 | i | · | · | -12.2% | 2.2%
CCCOc1ccc(C(=O)Nc2ccc(NC(=O)c3ccccc3)c(Br)c2)cc1 | i | · | · | ? | 1.8%
Cc1ccc2c(c1)S(=O)(=O)c1ccc3ccccc3c1N2 | i | · | -36.6* | -31.3% | 7.1%
COc1ccc(NC(=O)CSc2nc3ccc(Nc4nc(N5CCOCC5)nc(N5CCOCC5)n4)cc3s2)cc1 | i | -3.9% | -74.8* | -25.2% | -0.2%
COc1ccc2[nH]cc(CC(N)C(=O)O)c2c1 (configuration not stated) | · | · | · | 40.0%[56.9 µM] | ·
Brc1ccc(C2=Nc3cccc4cccc(c34)N2)o1 | -8.4% | -0.5% | -43.5* | -38.4% | -10.8%
CC(=O)Nc1ccc(NC2=Nc3ccccc3N3C2=Nc2c(c(C)nn2-c2ccccc2)C3c2ccccc2)cc1 (configuration not stated) | -2.2%[57.5 µM] | -7.5% | -1.1 | 6.0% | -4.4%
CCOC(=O)C1CCCN(c2c(C(=O)c3ccccc3)cnc3ccc(F)cc23)C1 (configuration not stated) | i | · | · | 19.6% | -0.3%
NC(=O)Nc1cc(Cl)ccc1Cl | i | 1.4% | -85.2* | -10.6% | 7.2%
COc1ccc(CCn2c(C)cc3c(c2=O)C(c2ccncc2)C(C#N)=C(N)O3)cc1OC (configuration not stated) | ? | 0.5%[15.4 µM] | -35.5* | 7.9% | 3.8%
SMILES | PTHR1 agonist | MmCpn inh | CCT chaperon mod | RGS4 inhibitor | ERG Ets-DNA blk
O=C(c1ccc(CS(=O)(=O)c2c(Cl)cccc2Cl)o1)N1CCN(c2ccccc2)CC1 | -10.7% | · | · | -9.9% | 8.3%
CCOC(=O)c1c(NC(=S)Nc2ccccc2)sc2c1CC(C)(C)SC2 | -7.5% | 50.1µM* | 0.3 | -51.3% | -1.0%
CC(C)CN(CC(C)C)S(=O)(=O)c1cc([N+](=O)[O-])ccc1N1CCCCCC1 | i | 0.6% | -2.9 | -2.5%[11.4 µM] | -6.3%
COc1cccc2c1ncc1c(-c3ccc(C)cc3)nn(-c3ccc(F)cc3)c12 | -24.2% | · | · | 23.4% | 1.3%
O=C1CCC(=O)N1CNc1ccc(Oc2ccccc2)cc1 | -3.9%[57.5 µM] | · | -36.3* | -11.5% | 1.9%
CC(C)=CC(=O)OCC(=O)Nc1ccccc1Cl | i | 1.3% | -54.4* | -9.0% | -8.5%
CC(C)(C)c1ccc(S(=O)(=O)/C=C/C#N)cc1 | · | · | · | 2.12µM* | ·
O=C(Cn1c(=O)cnc2ccccc21)Nc1ccccc1N1CCOCC1 | i | -1.3% | 2.7 | 2.6% | 8.5%
COC(=O)c1cccc(NC(=O)c2ccc(OC)c(Cl)c2)c1 | i | 1.6% | -77.5* | -9.3% | -2.0%
O=C(Nc1cc(F)cc(F)c1)c1sc(Cl)nc1-c1ccccc1 | i | 50.1µM* | -1.5 | -7.6% | 12.7%
COCCn1c(C)cc(O)c(C(c2ccccc2)N2CCN(c3ccccc3)CC2)c1=O (configuration not stated) | 24.1% | · | · | 26.7% | -0.7%
COc1cc(C(=O)NCC(=O)OCc2ccccc2Cl)cc(OC)c1OC | -2.6% | 3.7% | -35.5* | 22.0% | 6.0%
O=C(O)/C=C/c1ccc(Cn2ccnc2)cc1 | -26.5% | · | -1.2 | -34.8% | 0.6%
c1ccc(NCc2cccnc2)cc1 | i | -1.0% | -120.8* | 13.5% | 2.9%
O=C(Cn1cnc2ccccc2c1=O)Nc1ccccc1N1CCOCC1 | i | -0.8% | -75.2* | -10.4% | 6.6%
O=[N+]([O-])c1ccc2c(c1)S(=O)(=O)C=C2 | · | · | · | 21.2µM* | ·
CCc1ccc(-c2nc3c(=O)n(C)c(=O)nc-3n(CC)n2)cc1 | · | · | · | -0.1% | ·
CCc1ccc2nc(N3CCN(C)CC3)c(C#N)cc2c1 | i | -2.2% | -49.4* | -39.3% | -4.7%
CCOC(=O)N1CCN(C(=O)CCS(=O)(=O)c2ccc3c(c2)CC(C)N3C(=O)CC)CC1 (configuration not stated) | -7.1% | 0.2% | -76.9* | -38.5% | 0.9%
Fc1ccc(N2CCN(Cc3c[nH]c4ccccc34)CC2)cc1 | · | 0.4% | · | · | ·
COc1cc(Cn2c(=O)c3c(OC)c(C)cnc3n(C)c2=O)cc(OC)c1 | -6.3% | -5.1% | -51.9* | -3.7% | 6.0%
C=CCN1C(=O)/C(=C\c2ccc(OC(=O)c3ccco3)c(OC)c2)SC1=S | -11.7% | -0.9% | -83.7* | 5.0% | 138.4%
COC(=O)[C@@]1(Cc2ccccc2)[C@H]2C(=O)N(C)C(=O)[C@H]2[C@H]2CN=C(SCc3ccc(C)cc3)N21 | i | -0.6% | -59.9* | -7.9% | 7.0%
CN(C)S(=O)(=O)c1cc([N+](=O)[O-])ccc1N1CCCCCC1 | -7.3%[57.5 µM] | -5.9% | -30.8* | 8.4% | -9.1%

Compound activity as filed in PubChem BioAssay.
